# In ChEMBL document CHEMBL3988442, “University of Dundee, Small-Polar-MMV Screening Library” (2021):
# In all, about 67,000 compounds went through this assay and about 300 (0.45%) showed an effect of 50% or more. What follows is part of a selection rich in strong results, with near analogues and random picks from the rest.
# Target: Polyketide synthase Pks13 (Mycobacterium tuberculosis (strain ATCC 25618 / H37Rv)) (UniProt I6X8D2)
# Assay: Mycobacterium tuberculosis Polyketide synthase 13 Thioesterase (PKS13)
# Type: functional
# Set-up: scale not given: in the data most compounds retested in dose-response had high values
# Conditions: 30 µM
# Chain of Polyketide synthase Pks13 (Mycobacterium tuberculosis (strain ATCC 25618 / H37Rv)) (I6X8D2 whole entry): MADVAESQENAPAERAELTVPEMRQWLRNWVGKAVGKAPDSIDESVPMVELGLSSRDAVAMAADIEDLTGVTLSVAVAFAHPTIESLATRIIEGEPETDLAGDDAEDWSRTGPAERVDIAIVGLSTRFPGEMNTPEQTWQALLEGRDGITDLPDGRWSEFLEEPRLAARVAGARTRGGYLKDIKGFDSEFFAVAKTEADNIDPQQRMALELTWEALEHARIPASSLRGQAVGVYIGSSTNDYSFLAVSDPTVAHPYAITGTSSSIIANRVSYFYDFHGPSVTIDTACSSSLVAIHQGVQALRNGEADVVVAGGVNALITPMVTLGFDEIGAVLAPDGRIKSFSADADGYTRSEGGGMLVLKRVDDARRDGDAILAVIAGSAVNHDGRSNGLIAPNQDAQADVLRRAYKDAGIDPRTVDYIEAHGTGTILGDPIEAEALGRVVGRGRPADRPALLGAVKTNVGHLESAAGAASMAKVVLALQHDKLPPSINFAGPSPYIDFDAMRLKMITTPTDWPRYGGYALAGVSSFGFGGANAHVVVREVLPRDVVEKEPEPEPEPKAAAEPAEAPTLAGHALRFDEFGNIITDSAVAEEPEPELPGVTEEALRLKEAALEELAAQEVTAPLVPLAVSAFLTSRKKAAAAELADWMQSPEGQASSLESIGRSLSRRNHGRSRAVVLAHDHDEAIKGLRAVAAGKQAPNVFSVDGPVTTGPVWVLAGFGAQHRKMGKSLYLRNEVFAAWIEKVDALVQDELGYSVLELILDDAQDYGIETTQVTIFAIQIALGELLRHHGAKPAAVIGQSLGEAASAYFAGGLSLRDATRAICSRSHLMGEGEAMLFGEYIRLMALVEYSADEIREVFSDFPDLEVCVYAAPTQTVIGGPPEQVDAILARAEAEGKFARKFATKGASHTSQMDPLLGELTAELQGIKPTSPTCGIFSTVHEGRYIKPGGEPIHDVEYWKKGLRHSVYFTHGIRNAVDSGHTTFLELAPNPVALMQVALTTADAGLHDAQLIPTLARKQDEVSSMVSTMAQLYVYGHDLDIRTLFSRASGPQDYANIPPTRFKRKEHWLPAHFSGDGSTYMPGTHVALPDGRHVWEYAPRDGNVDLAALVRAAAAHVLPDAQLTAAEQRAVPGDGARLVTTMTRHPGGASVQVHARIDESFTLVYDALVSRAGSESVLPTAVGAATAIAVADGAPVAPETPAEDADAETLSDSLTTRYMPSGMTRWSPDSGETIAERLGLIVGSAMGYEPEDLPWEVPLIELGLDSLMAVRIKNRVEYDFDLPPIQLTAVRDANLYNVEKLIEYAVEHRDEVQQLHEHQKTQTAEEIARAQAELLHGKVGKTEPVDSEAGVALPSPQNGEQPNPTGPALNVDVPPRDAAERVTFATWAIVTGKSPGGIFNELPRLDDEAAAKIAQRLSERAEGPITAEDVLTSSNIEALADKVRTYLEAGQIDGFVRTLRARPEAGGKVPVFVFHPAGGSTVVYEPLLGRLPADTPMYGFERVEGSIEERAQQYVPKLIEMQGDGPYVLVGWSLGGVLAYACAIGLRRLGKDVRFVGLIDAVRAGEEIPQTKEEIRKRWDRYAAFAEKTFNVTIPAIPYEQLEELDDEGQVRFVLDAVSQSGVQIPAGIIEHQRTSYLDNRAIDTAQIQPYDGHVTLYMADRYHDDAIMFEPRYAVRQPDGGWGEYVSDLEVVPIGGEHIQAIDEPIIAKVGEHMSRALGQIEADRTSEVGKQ
row,SMILES,Percent Effect [%]
1,Cn1cc(CN2CCO[C@@H]3CN(C4CCCC4)C[C@@H]3C2)cn1,-3.52
2,CC(=O)NCCNC(=O)c1sc(-c2ccc(Cl)cc2)nc1C,-15.5
3,Cn1cc(-c2ncc3c(c2C(=O)O)CCN(CC2CCOC2)C3)cn1 (stereo not given),111
4,Cc1ccc(-c2ncc(C(=O)NCCNC(=O)C(C)C)s2)c(C)c1,1.54
5,CN(C)CC(=O)N1Cc2nc(C(=O)NCc3ccncc3)oc2C1,-7.86
6,Cc1cccc(CN2C[C@@H]3CCCO[C@@H]3[C@H](Nc3ccccn3)C2)n1,-13.2
7,CN1CCc2c(sc3c2C(=O)NC(/C=C/c2ccccc2)N3)C1 (stereo not given),33.3
8,COCCNC(=O)c1nc(-c2cn(C)cn2)n2ccccc12,21.3
9,Cn1ncc2c1CN(Cc1cccnc1)CC2COCC1CC1 (stereo not given),60.5
10,Fc1cccc(CN2C[C@@H]3COC[C@]3(COCc3ccncc3)C2)c1,0.554
11,c1cncc(COC[C@H]2CC[C@H]3[C@H](CCN3Cc3cccs3)O2)c1,-37.9
12,Cc1csc2ncc(-c3ccnc(N4CCCN(C)CC4)n3)c(=O)n12,37.9
13,Cc1cc(C)c2cc(CNCc3ccco3)c3nn(C)c(=O)n3c2c1,-29.8
14,Cc1nc(C)n(C2CCCN(C(=O)c3nc(C)n4ccccc34)C2)n1 (stereo not given),93.6
15,COc1cccc(-c2ccnc3nc(N4CCCCC4)[nH]c(=O)c23)c1,-83.6
16,Nc1nc2c(c(=O)[nH]1)CCN(C(=O)c1cccc3nccnc13)C2,2.77
17,CN(C)c1ccc(C(=O)N2CCN(C(=O)N3CCCCC3)CC2)nn1,65.3
18,CNC(=O)N1CC[C@@H]2CN(Cc3cccc(OC)c3)S(=O)(=O)[C@@H]2CC1,-16.2
19,Cn1ccc(C(=O)N2C[C@@H]3CCN(c4cnccn4)C[C@@H]3C2)n1,-2.86
20,CCOC(=O)N1CCc2ccccc2C12CCNCC2,5.43
21,CC(C)NC(=O)NC(C)c1nc(-c2ccccc2)cs1 (stereo not given),0.666
22,CN(CC1CCCCC1)C(=O)c1ccc(-n2ncc(C#N)c2N)cc1,52.7

row,SMILES,Percent Effect [%]
1,O=C(NCC1CC1)[C@@H]1CCO[C@@H]2CCN(Cc3ccc(F)cc3)C[C@H]21,-0.289
2,CNC(=O)c1cnc(/C=C/c2cc(OC)cc(OC)c2)s1,54.2
3,CNC(=O)COc1ccc(CNc2cncc(-n3cccn3)n2)cc1,70.7
4,Cc1ccc(C)c(OC2CCN(C(=O)NCC(=O)N3CCCC3)CC2)c1,-7.72
5,Cc1ccc(C(=O)N2C[C@H](OCc3cccnc3)[C@H]3COC[C@H]32)cn1,-11.8
6,COCC(=O)N1CCc2ccccc2C12CCNCC2,-33
7,OCCCNc1nc(O)c2c(n1)-c1ccccc1CC21CCCCC1,13.8
8,O=C(c1cc2cc(F)ccc2[nH]1)N1CCC(Nc2ccc(F)cc2)CC1,70.6
9,Cc1cc(N2CCCC2c2cnccn2)ncn1 (stereo not given),-32.2
10,CSc1ccc2cc(CN(C)CCO)c(=O)[nH]c2c1,67
11,COCc1nc(C(=O)N2CCCC2c2ccncc2)cs1 (stereo not given),-19.5
12,COC(=O)c1sc2cccc(F)c2c1CNC(=O)C1CC1,1.9
13,CCc1cnc(N2C[C@H]3CCCC(N(C)Cc4ccccn4)[C@H]3C2)nc1 (stereo not given in full),-25
14,Cc1cccc2cc(CNCCCN3CCOCC3)c(=O)[nH]c12,-21.5
15,COC(=O)Nc1ccc(CNc2cncc(-n3cccn3)n2)cc1,25.1
16,NC(=O)c1cc(-c2cccc(C(=O)O)c2)cs1,-10.7
17,Cc1ccc2[nH]c(CO[C@H]3CN(C(=O)C4CC4)C[C@H]3F)nc2c1,17.3
18,Cc1cc(-c2cnn(CCNC(=O)c3cnn(C)c3)c2C2CC2)on1,-12.5
19,CC(=O)c1cccc(NS(=O)(=O)c2cc(C)c(C(=O)O)s2)c1,11.7
20,Cc1ccoc1-c1nnc(CN2CCOC(Cn3cccn3)C2)o1 (stereo not given),-3.25
21,CCOc1ccc(-c2ccc3c(c2)OCO3)cc1C(N)=O,-15.1
22,Cc1ccccc1CN1CCN(c2ncnc3c2NC(=O)CN3)CC1,-5.54

row,SMILES,Percent Effect [%]
1,Cc1cc(C)nc(N2CC[C@@]3(O)CCN(S(=O)(=O)N(C)C)C[C@H]3C2)n1,-22.2
2,c1ccc(N2CCOCC3(CCCN(c4nccs4)C3)C2)nc1 (stereo not given),66
3,Cc1nnc([C@H]2C[C@H]3OCC[C@H]3N(S(=O)(=O)N(C)C)C2)o1,-28.4
4,O=C(O)c1csc(S(=O)(=O)Nc2cccc(OCC(F)(F)F)c2)c1,50
5,NC(=O)CCC(=O)N1CCc2[nH]nc(-c3ccc4c(c3)OCO4)c2C1,-10.3
6,FC(F)(F)c1cc(C2CCN(c3cnccn3)CC2)n2ccnc2n1,18.1
7,Cn1cc(CN2CC[C@@H]3[C@@H]2CCN3Cc2ccc3c(c2)OCO3)cn1,-41.2
8,Cc1cc(C)n(-c2nc(C(=O)NCCN3CCC(C)CC3)cs2)n1,51.2
9,O=C1CO[C@H]2CN(Cc3ccccc3Br)C[C@@H]2N1,5.27
10,Cc1ccc(Cl)cc1NC(=O)C1CC(=O)N(Cc2ccccn2)C1 (stereo not given),-5.88
11,O=C([C@H]1COC[C@H]2CN(C3CCOCC3)C[C@H]21)N1CCCO1,-30.7
12,O=C1CNc2ncnc(N3CCN(Cc4ccccc4F)CC3)c2N1,84.6
13,O=C(C1CC1)N1C[C@H]2CNC[C@@]2(C(=O)NCCCc2ccccc2)C1,-27.1
14,COCCN1C(=O)[C@]2(CC[C@@H]3CN(C(=O)NCC(C)C)C[C@@H]32)N=C1C,-6.17
15,CC(C)=CCN1C[C@H]2CC[C@@H]1CN(C(=O)c1c[nH]c(=O)c(Cl)c1)C2,-3.37
16,CS(=O)(=O)N[C@@H]1CN(Cc2ccccc2)C[C@@H]2CCCO[C@@H]21,-27.1
17,CN(C)C(=O)COCC1C[C@@H]2OCCN(Cc3ccco3)[C@H]2C1 (stereo not given in full),-27.3
18,CC(C(=O)NCCOc1ccc2c(c1)OCO2)n1cncn1 (stereo not given),-36.9
19,CN(C)CCO[C@H]1CN(C(=O)c2cscn2)[C@@H]2COC[C@H]12,4.36
20,Cc1cc2c(N)nc(=O)n(CC(=O)Nc3ccccc3)c2s1,61
21,Cc1ccc(C(=O)N(C)Cc2cc(C)on2)cn1,143
22,CCN1C(=O)C[C@@H]2[C@@H]1CCN2S(=O)(=O)Cc1ccc(C)cc1,16.4

row,SMILES,Percent Effect [%]
1,CC(C)c1nnc(CN2CCCC3(CC2)CN(C)C(=O)O3)o1 (stereo not given),-10.9
2,Cc1nc(-c2ccc(Cl)s2)sc1C(=O)N(C)CC(N)=O,88.9
3,COc1cc(N2C[C@@H]3CC[C@H](C2)N(CC2CCC2)C3=O)ncn1,-4.75
4,O=S(=O)(c1ccccc1)N1C[C@@H]2COC[C@]2(CN2CCOCC2)C1,27.2
5,CCOCCOCc1cccc(CNc2cncc(-n3cccn3)n2)c1,53.8
6,Cn1nc(C2CCCN2)c2c(C(=O)NCC(F)(F)F)cc(C3CC3)nc21 (stereo not given),119
7,CCNC(=O)NCCCn1nc2ccccn2c1=O,0.265
8,Cc1cccc(C(C)CNS(=O)(=O)CCCC#N)c1 (stereo not given),50.7
9,O=C(NC[C@@H]1C[C@@H]2CN(C(=O)CO)C[C@H]2O1)c1ccsc1,-53.3
10,O=C(c1cscn1)N1CC[C@H]2[C@@H]1CCC(=O)N2c1ccccc1,-9.46
11,NC(=O)CCSc1n[nH]c(-c2ccc3c(c2)CCC3)n1,-2.85
12,Cc1c[nH]c(C(=O)N2C[C@H]3CC[C@@H]2CN(Cc2cscn2)C3)n1,-15.7
13,Cc1cccc(-c2ccc(C(=O)NCC3CCOC3)c(=O)[nH]2)c1 (stereo not given),-6.84
14,CCc1nnc(CN2CCOC(Cn3cc(C)cn3)C2)o1 (stereo not given),52.7
15,O=C(N[C@@H]1CN(c2ncccn2)C[C@@H]2CCCO[C@@H]21)c1cnccn1,-18
16,CC(C)CN1CCN(Cc2nc3c(s2)CCCC3)[C@H]2CS(=O)(=O)C[C@H]21,3.91
17,Cc1cc(N2CCCC2c2cncc(N(C)C)n2)ncn1 (stereo not given),-0.232
18,CCNC(=O)CCC(=O)N1CCC(Oc2cc(C)ccc2C)CC1,-5.09
19,Cn1cnc(-c2nc(C(=O)NC3CC3)c3ccccn23)c1,113
20,Cc1csc2ncc(-c3ccnc(N4CCN(C)CC4)n3)c(=O)n12,-27.4
21,Cn1cc(-c2ncc3c(c2C(=O)O)CCN(CC2CC2)C3)cn1,-9.1
22,Cc1cccc(C)c1Oc1ncccc1CNC(=O)C1(C)CCCNC1 (stereo not given),-21.7

row,SMILES,Percent Effect [%]
1,CN(C)c1nccc(N2CCO[C@H]3CN(Cc4ccco4)C[C@H]32)n1,-3.24
2,Cc1ccc(NC(C)(C)c2nnnn2-c2ccc(Cl)cc2)c(C)c1,43.2
3,O=C(C1CC(F)(F)C1)N1C[C@@H]2CN(Cc3ccoc3)CCO[C@@H]2C1,-7.81
4,CN1CC2(CCCN(Cc3nnc(-c4ccccc4)o3)CC2)OC1=O (stereo not given),-7.32
5,O=S(=O)(c1ccccc1)N1C[C@@H]2CCCCN(Cc3cccs3)[C@@H]2C1,-1.03
6,CC1(C)O[C@@](C)([C@H]2CC3(CCN(c4cnccn4)CC3)CO2)CC[C@@H]1O,-3.99
7,Cc1cc(C)n(-c2cncc(NCCNC(=O)C3CCCC3)n2)n1,40.3
8,CCOCC(=O)N1C[C@@H]2CC[C@H](C1)N(Cc1ccccn1)C2=O,-4.9
9,CC(C)(C)c1nc(CN2CCc3onc(-c4cccc(F)c4)c3C2)no1,-16.5
10,O=C1[C@@H]2CCN(CC3CCOCC3)C[C@@H]2OCCN1c1ccccc1,-30.7
11,NC(=O)C1CCN(C(=O)NCc2ccc3c(c2)OCCO3)CC1,-21.9
12,CC(=O)N1CCS(=O)(=O)[C@@H]2CCN(CC(C)C)CC[C@@H]21,-16.8
13,Cc1cnc(C(=O)N2C[C@H]3CN(Cc4cccnc4)C[C@H]3C2)cn1,-17.6
14,O=C(O)c1c(-c2cncnc2)ncc2c1CCN(CC1CCOC1)C2 (stereo not given),-5.14
15,CCCOC(=O)N1CCc2cccc(S(=O)(=O)N3CCOCC3)c2C1,-4.05
16,Cc1noc(C)c1CN1CC[C@H]2C[C@@H](c3ccncn3)O[C@@H]2C1,-34.7
17,Cc1ccc(C)c(OC2CCN(C(=O)CNc3ccccc3Cl)CC2)c1,73.1
18,N[C@@H]1c2ccccc2C2(CCN(C(=O)c3ccccc3O)CC2)[C@H]1O,1.94
19,Cc1cnc(N2CC[C@@H]3O[C@@H](COCC(=O)N(C)C)CC[C@@H]32)nc1,-4.2
20,Cc1cc(NCc2cccc(C#N)c2)ccc1C(N)=O,-10.5
21,CC(C)Nc1nc2c(cc1C(=O)N(C)C)CCNCC2,0.822
22,COc1ccccc1C(=O)Nc1ccc([C@@H](O)[C@H]2COCC(=O)N2)cc1,3.39
